Results published in paper PMC5540273 (PLoS ONE, 2017).

How the values were obtained:
[1] = tested on: AAK1; conditions: concentration: 1 μM, replicates: in singlicate; n = 1
[2] = tested on: ABL1-nonphosphorylated; conditions: concentration: 1 μM, replicates: in singlicate; n = 1
[3] = tested on: ABL1-phosphorylated; conditions: concentration: 1 μM, replicates: in singlicate; n = 1
[4] = tested on: TYK2(JH1domain-catalytic)
[5] = tested on: TNIK
[6] = tested on: T1, TRKA
T1 construct: gene NTRK1

[7] = tested on: TYK2(JH2domain-pseudokinase)
[8] = tested on: T2, p38-alpha
T2 construct: gene MAPK14

[9] = tested on: T3, p38-beta
T3 construct: gene MAPK11
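Wherever %Inh is given: KINOMEscan kinase panel screen.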
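Wherever Kd is given: kd values determined as follow-up on hits from a single-replicate KINOMEscan panel screen.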

Question: `COC(=O)c1c(-c2ccccc2)c2cc(Cl)ccc2c(=O)n1Cc1ccc(S(C)(=O)=O)cc1` was tested. Which “%Inh” value [1] did it give?
Answer: 18%

Question: What about the “%Inh” value [2] of the same compound?
Answer: 40%

Question: What about the “%Inh” value [3] of the same compound?
Answer: 0%

Question: How did the Kd [4] turn out when `C[C@@H]1CCN(C(=O)CO)C[C@@H]1N(C)c1ncnc2[nH]ccc12` was run?
Answer: 110 nM

Question: And the “%Inh” value [1]?
Answer: 8%

Question: What about the “%Inh” value [2] of the same compound?
Answer: 35%

Question: What about the “%Inh” value [3] of the same compound?
Answer: 0%

Question: With `Nc1nc(-c2cccnc2)c(-c2ccnc3ccccc23)s1` [GW684083] as the compound, how does the Kd [5] read?
Answer: > 10000 nM

Question: And the “%Inh” value [1]?
Answer: 57%

Question: What about the “%Inh” value [2] of the same compound?
Answer: 0%

Question: And the “%Inh” value [3]?
Answer: 0%

Question: What does the source list for `CC(=O)Nc1n[nH]c2ncc(-c3ccccc3)cc12` [SB-548492]?
Answer: Kd [6]: 2500 nM; Kd [7]: 580 nM; %Inh [1]: 0%; %Inh [2]: 49%; %Inh [3]: 20%

Question: For `COc1ccc(NC(=O)c2ccc(-c3cc(-c4nnc(C)o4)ccc3C)cc2)cc1` [GW595885], which Kd [8] is on record?
Answer: 180 nM

Question: What about the “%Inh” value [1] of the same compound?
Answer: 0%

Question: What about the “%Inh” value [2] of the same compound?
Answer: 0%

Question: And the “%Inh” value [3]?
Answer: 0%

Question: `COc1cc2c(Nc3cccc(NC(=O)c4ccccc4)c3)ncnc2cc1OCCCN1CCOCC1` [GSK223810] was tested. Which Kd [8] did it give?
Answer: 440 nM

Question: What about the Kd [9] of the same compound?
Answer: 100 nM

Question: What about the “%Inh” value [1] of the same compound?
Answer: 45%

Question: And the “%Inh” value [2]?
Answer: 41%

Question: What about the “%Inh” value [3] of the same compound?
Answer: 0%

Question: How did the Kd [7] turn out when `CN1c2ccc(-c3ccc(C(=O)NCCO)cc3)cc2-c2[nH]ncc2S1(=O)=O` was run?
Answer: 130 nM

Question: And the “%Inh” value [1]?
Answer: 54%

Question: What about the “%Inh” value [2] of the same compound?
Answer: 33%

Question: And the “%Inh” value [3]?
Answer: 15%

Question: Which “%Inh” value [1] does the source give for `Cl.Cl.c1ccc(-c2cc3ccncc3cc2OC2CCNCC2)cc1` [GSK1122999] here?
Answer: 27%

Question: And the “%Inh” value [2]?
Answer: 0%

Question: And the “%Inh” value [3]?
Answer: 0%

Question: For `Cc1ccc(C)c(NC(=O)NCCNc2ccnc(Nc3ccc(F)cc3)n2)c1` [GSK1379878], which “%Inh” value [1] is on record?
Answer: 63%

Question: And the “%Inh” value [2]?
Answer: 0%

Question: What about the “%Inh” value [3] of the same compound?
Answer: 0%

Question: Which results are given for `O=C(Nc1n[nH]c2nc(-c3ccco3)c(Br)cc12)c1ccc(CN2CCCC2)cc1.O=C(O)[C@H](O)[C@@H](O)C(=O)O` [SB-742352]?
Answer: %Inh [1]: 0%; %Inh [2]: 63%; %Inh [3]: 36%

Question: How did the “%Inh” value [1] turn out when `Fc1cccc(COc2ccc(Nc3ncnc4nn5ccccc5c34)cc2Cl)c1` [GW689066] was run?
Answer: 0%

Question: What about the “%Inh” value [2] of the same compound?
Answer: 0%

Question: What about the “%Inh” value [3] of the same compound?
Answer: 0%

Question: What does the source list for `Cl.O=S(=O)(c1cccc(F)c1)c1ccc(Nc2ncnc3cc(Br)sc23)cc1Cl` [GSK306886]?
Answer: %Inh [1]: 16%; %Inh [2]: 0%; %Inh [3]: 0%

Question: Which results are given for `Fc1ccc(-c2ncn(CCCNCc3ccccc3)c2-c2ccncc2)cc1`?
Answer: %Inh [1]: 16%; %Inh [2]: 25%; %Inh [3]: 15%

Question: With `Cl.Cn1ccc(-c2cccc(Nc3ccnc4cc(-c5nccs5)ccc34)c2)n1` [GW525701] as the compound, how does the “%Inh” value [1] read?
Answer: 50%

Question: And the “%Inh” value [2]?
Answer: 0%

Question: What about the “%Inh” value [3] of the same compound?
Answer: 1%

Question: With `O=C(CCO)NCCn1ccc2ncnc(Nc3ccc(Oc4cccc(C(F)(F)F)c4)c(Cl)c3)c21` as the compound, how does the “%Inh” value [1] read?
Answer: 0%

Question: What about the “%Inh” value [2] of the same compound?
Answer: 24%

Question: What about the “%Inh” value [3] of the same compound?
Answer: 12%

Question: With `FC(F)(F)c1cc(Nc2nccc(-c3c(-c4ccc(Cl)cc4)nn4ncccc34)n2)ccc1Cl` [GW829351] as the compound, how does the “%Inh” value [1] read?
Answer: 4%

Question: And the “%Inh” value [2]?
Answer: 42%

Question: And the “%Inh” value [3]?
Answer: 0%

Question: Which results are given for `O=C(Nc1ccccc1F)NC1CCN(c2ccnc(Nc3ccc(F)cc3)n2)C1` (centres unmarked) [GSK1379722]?
Answer: %Inh [1]: 0%; %Inh [2]: 0%; %Inh [3]: 0%

Question: Which “%Inh” value [1] does the source give for `Cc1cc(N2CCC(NS(=O)(=O)c3ccc(F)cc3)CC2)nc(Nc2cccc(C#N)c2)n1.O=C(O)C(F)(F)F` [GSK1653537] here?
Answer: 9%

Question: And the “%Inh” value [2]?
Answer: 0%

Question: What about the “%Inh” value [3] of the same compound?
Answer: 0%

Question: For `Fc1cccc(COc2ccc(Nc3ncnc4sc(-c5ccc[nH]5)cc34)cc2Cl)c1` [GW707818], which “%Inh” value [1] is on record?
Answer: 0%

Question: What about the “%Inh” value [2] of the same compound?
Answer: 0%

Question: And the “%Inh” value [3]?
Answer: 0%

Question: Which results are given for `CNc1nccc(-c2c(-c3ccc(F)cc3)ncn2CCCN2CCOCC2)n1` [SB-222516]?
Answer: %Inh [1]: 0%; %Inh [2]: 23%; %Inh [3]: 0%

Question: Which results are given for `CCn1c(-c2ccncc2)nc2cnccc21` [SB-735216]?
Answer: %Inh [1]: 0%; %Inh [2]: 26%; %Inh [3]: 0%

Question: For `COc1ccc(Nc2nccc(N3CCC(NC(=O)Nc4ccc5c(c4)OCO5)C3)n2)cc1` (centres unmarked) [GSK1379745], which “%Inh” value [1] is on record?
Answer: 3%

Question: What about the “%Inh” value [2] of the same compound?
Answer: 0%

Question: And the “%Inh” value [3]?
Answer: 0%

Question: Which “%Inh” value [1] does the source give for `Clc1cccc(-c2nc(Nc3ccncc3)c3ccccc3n2)c1` [GW873004] here?
Answer: 0%

Question: What about the “%Inh” value [2] of the same compound?
Answer: 51%

Question: And the “%Inh” value [3]?
Answer: 14%

Question: Which “%Inh” value [1] does the source give for `Cc1ccc(NC(=O)c2cccc(C#N)c2)cc1-c1ccc(C(=O)Nc2ccncc2)cc1` [GSK1398463] here?
Answer: 73%

Question: What about the “%Inh” value [2] of the same compound?
Answer: 50%

Question: What about the “%Inh” value [3] of the same compound?
Answer: 10%

Question: With `CSc1ccc(NC2=C(c3ccccc3Cl)C(=O)NC2=O)cc1` [SB-342411] as the compound, how does the “%Inh” value [1] read?
Answer: 24%

Question: And the “%Inh” value [2]?
Answer: 0%

Question: What about the “%Inh” value [3] of the same compound?
Answer: 0%

Question: With `Fc1cccc(COc2ccc(Nc3ncnc4cc[nH]c34)cc2Cl)c1` as the compound, how does the “%Inh” value [1] read?
Answer: 4%

Question: What about the “%Inh” value [2] of the same compound?
Answer: 19%

Question: What about the “%Inh” value [3] of the same compound?
Answer: 21%

Question: What does the source list for `Cc1cccc(-c2nc(Nc3ccc4[nH]nnc4c3)c3ccccc3n2)n1` [GW867587]?
Answer: %Inh [1]: 0%; %Inh [2]: 78%; %Inh [3]: 47%

Question: For `Cc1ccc(O)cc1Nc1cc(C(F)(F)F)nc2ccc(-c3ccncc3)cc12` [GW630823], which “%Inh” value [1] is on record?
Answer: 0%

Question: What about the “%Inh” value [2] of the same compound?
Answer: 21%

Question: What about the “%Inh” value [3] of the same compound?
Answer: 7%

Question: With `Cn1ccc2ncnc(Nc3ccc(Oc4cccc(Cl)c4)c(Cl)c3)c21` as the compound, how does the “%Inh” value [1] read?
Answer: 27%

Question: What about the “%Inh” value [2] of the same compound?
Answer: 45%

Question: What about the “%Inh” value [3] of the same compound?
Answer: 15%

Question: `c1ccc(-c2ccc3c(-c4ccnc(Nc5ccc6c(c5)OCCO6)n4)cnn3n2)cc1` [GW818941] was tested. Which “%Inh” value [1] did it give?
Answer: 0%

Question: And the “%Inh” value [2]?
Answer: 0%

Question: And the “%Inh” value [3]?
Answer: 0%

Question: Which results are given for `FC(F)(F)c1ccc(-c2nn3ncccc3c2-c2ccnc(Nc3cccc(C(F)(F)F)c3)n2)cc1` [GW828205]?
Answer: %Inh [1]: 1%; %Inh [2]: 47%; %Inh [3]: 30%

Question: Which “%Inh” value [1] does the source give for `Nc1nc(-c2ccc3c(N)n[nH]c3c2)cc(N2CCCCC2)n1` [GSK2228768] here?
Answer: 53%

Question: What about the “%Inh” value [2] of the same compound?
Answer: 0%

Question: And the “%Inh” value [3]?
Answer: 0%

Question: Which “%Inh” value [1] does the source give for `CC(C)(C)c1ccc(-n2cnc3c(N)ncnc32)cc1` [SKF-97263] here?
Answer: 1%

Question: And the “%Inh” value [2]?
Answer: 0%

Question: And the “%Inh” value [3]?
Answer: 0%

Question: How did the “%Inh” value [1] turn out when `Cl.Fc1ccccc1COc1ccc(Nc2ncnc3ccc(-c4nnc(C(F)(F)F)o4)cc23)cc1Cl` [GW424170] was run?
Answer: 0%

Question: What about the “%Inh” value [2] of the same compound?
Answer: 0%

Question: And the “%Inh” value [3]?
Answer: 0%

Question: Which “%Inh” value [1] does the source give for `COc1cc2ncnc(Nc3ccc(OCc4ccccc4Br)c(Cl)c3)c2cc1OC.Cl` [GI261590] here?
Answer: 15%

Question: And the “%Inh” value [2]?
Answer: 0%

Question: What about the “%Inh” value [3] of the same compound?
Answer: 0%

Question: What does the source list for `COc1ccc(NC(=O)Nc2ccc(C)c(-c3ccc(C(=O)Nc4ccncc4)cc3)c2)cc1` [GSK1398475]?
Answer: %Inh [1]: 2%; %Inh [2]: 0%; %Inh [3]: 2%

Question: `Cl.c1ccc(Cn2ncc3cc(Nc4ncnc5ccccc45)ccc32)cc1` [GW273749] was tested. Which “%Inh” value [1] did it give?
Answer: 30%

Question: And the “%Inh” value [2]?
Answer: 38%

Question: And the “%Inh” value [3]?
Answer: 17%

Question: `Nc1nccc2scc(-c3ccc4c(c3)CCN4C(=O)Cc3cc(F)ccc3F)c12` [GSK2587663] was tested. Which “%Inh” value [1] did it give?
Answer: 0%

Question: What about the “%Inh” value [2] of the same compound?
Answer: 0%

Question: What about the “%Inh” value [3] of the same compound?
Answer: 0%

Question: How did the “%Inh” value [1] turn out when `COC(=O)c1cccc(NC(=O)NCCNc2ccnc(Nc3ccc(F)cc3)n2)c1` [GSK1379883] was run?
Answer: 3%

Question: What about the “%Inh” value [2] of the same compound?
Answer: 0%

Question: And the “%Inh” value [3]?
Answer: 0%

Question: Which “%Inh” value [1] does the source give for `OCCOCCn1ccc2ncnc(Nc3ccc(Oc4cccc(Cl)c4)c(Cl)c3)c21` here?
Answer: 0%

Question: What about the “%Inh” value [2] of the same compound?
Answer: 24%

Question: What about the “%Inh” value [3] of the same compound?
Answer: 0%

Question: With `Clc1cc(Nc2ncnc3cc[nH]c23)ccc1OCc1ccccn1` as the compound, how does the “%Inh” value [1] read?
Answer: 7%

Question: And the “%Inh” value [2]?
Answer: 48%

Question: And the “%Inh” value [3]?
Answer: 0%

Question: How did the “%Inh” value [1] turn out when `Cn1cc(-c2ccc3c(c2)CCN3C(=O)Cc2cccc(C(F)(F)F)c2)c2c(N)ncnc21` [GSK2606414] was run?
Answer: 0%

Question: What about the “%Inh” value [2] of the same compound?
Answer: 0%

Question: What about the “%Inh” value [3] of the same compound?
Answer: 0%

Question: Which “%Inh” value [1] does the source give for `Oc1ccc2ncnc(Nc3ccc(OCc4ccccc4)cc3)c2c1` [GI262866] here?
Answer: 0%

Question: And the “%Inh” value [2]?
Answer: 0%

Question: What about the “%Inh” value [3] of the same compound?
Answer: 0%

Question: What does the source list for `Cl.c1ccc(Cn2ccc3cc(Nc4ncnc5ccccc45)ccc32)cc1` [GW275568]?
Answer: %Inh [1]: 17%; %Inh [2]: 0%; %Inh [3]: 30%
